Experimental data reported in PubChem BioAssay (NCATS).
Values joined by “and” are separate entries in the source; they are usually repeats but may differ in a detail not shown here. Equal values may be shown once. Inconclusive results are not listed. Active and inactive are the calls of the source. Calls come from the whole dose curve; as a rule, active = well fitted inhibition curve with a large enough effect in the repeat runs; inconclusive = weak or mixed curves; inactive = flat fitted curve, though single readings scatter.

The compounds below were run against Cytochrome P450 2D6 (Homo sapiens) (UniProt P10635) (assay: Cytochrome P450 family 2 subfamily D member 6 (CYP2D6) small molecule antagonists: luciferase biochemical (cell-free) qHTS assay (AID 1645840; note: nearly all actives have a fitted effect of over 55% in size)). Details: P450-Glo CYP2D6 enzyme, luciferin luminescence, 1 h; series mostly up to 57.4 µM; activity change, negative = inhibition: at the top concentration.
Protocol: National Center for Advancing Translational Sciences [NCATS] Assay Overview: Cytochrome P450 (CYP) enzymes are membrane-bound hemeproteins that play a key role in metabolism of drugs and xenobiotics. Assaying the effect of chemicals on CYP isozymes is useful to minimize the adverse drug reactions and toxicities in drug development process. Chemical compounds were tested for their effect on CYP enzyme activities by using P450-Glo (TM) screening systems (Promega Corporation, Madison, WI). These systems provide a luminescent method containing proluciferin substrates and are converted to luciferin products by CYP isozymes. The luciferin products formed are detected with a luciferin detection reagent, and the amount of light produced is proportional to CYP activity. P450-Glo (TM) CYP2D6 screening system (Catalog. No. V9890) was used to detect the compounds that interfere in CYP2D6 activity.
Assay Protocol Summary: Two ul of enzyme-substrate mix was dispensed into medium binding white/solid 1536-well plates (Greiner Bio-One North America Inc., Monroe, NC) using a Flying Reagent Dispenser (FRD, Aurora Discovery, San Diego, CA). […] The assay plates were incubated at room temperature for 10 min. Then 2 ul of NADPH regeneration solution was added to each well of the assay plates using an FRD and incubated at room temperature for 1 h. The reaction was stopped by adding 4 ul of detection reagent using an FRD and after 20 min incubation at room temperature, the luminescence signal was measured using a ViewLux plate reader (Perkin Elmer, Shelton, CT). Data were expressed as relative luminescence units.
% is set by controls: 0 for no effect and ±100 for the full control effect; potency is the fitted concentration of half-maximal effect.

Cytochrome P450 2D6 (Homo sapiens), sequence (P10635 whole entry, looked up): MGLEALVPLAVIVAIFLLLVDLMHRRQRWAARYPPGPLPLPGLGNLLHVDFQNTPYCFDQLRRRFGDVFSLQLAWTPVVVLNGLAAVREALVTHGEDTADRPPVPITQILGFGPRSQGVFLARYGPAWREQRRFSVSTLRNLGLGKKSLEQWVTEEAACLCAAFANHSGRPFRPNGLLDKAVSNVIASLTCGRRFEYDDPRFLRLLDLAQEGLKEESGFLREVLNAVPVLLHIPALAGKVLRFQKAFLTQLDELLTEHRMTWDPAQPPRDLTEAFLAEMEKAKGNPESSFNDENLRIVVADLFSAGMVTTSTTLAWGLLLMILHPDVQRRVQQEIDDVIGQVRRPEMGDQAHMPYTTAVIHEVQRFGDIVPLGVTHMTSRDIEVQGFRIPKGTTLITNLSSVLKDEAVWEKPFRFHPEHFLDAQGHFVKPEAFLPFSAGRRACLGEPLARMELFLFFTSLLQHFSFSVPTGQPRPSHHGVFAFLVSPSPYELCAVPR

| Compound | activity change, negative = inhibition | Potency |
| --- | --- | --- |
| CC(C)C[C@H](NC(=O)[C@H](CCc1ccccc1)NC(=O)CN1CCOCC1)C(=O)N[C@@H](Cc1ccccc1)C(=O)N[C@@H](CC(C)C)C(=O)[C@@]1(C)CO1 | -2.23% (inactive) |  |
| COc1cc(NCc2ccc3nc(N)nc(N)c3c2C)cc(OC)c1OC |  | 6.92 µM (active) |
| O[C@@H](CNC[C@H](O)[C@H]1CCc2cc(F)ccc2O1)[C@@H]1CCc2cc(F)ccc2O1 |  | 0.0389 µM (active) |
| Cn1nnc2c(C(N)=O)ncn2c1=O | 7.76% (inactive) |  |
| CO[C@@H]1[C@@H](OC(N)=O)[C@@H](O)[C@H](Oc2ccc3c(O)c(NC(=O)c4ccc(O)c(CC=C(C)C)c4)c(=O)oc3c2C)OC1(C)C | -6.39% (inactive) |  |
| CN(C)CCc1c[nH]c2ccc(CS(=O)(=O)N3CCCC3)cc12 | -4.4% (inactive) |  |
| N[C@@H](C(=O)N[C@@H]1C(=O)N2C(C(=O)O)=C(Cl)CS[C@H]12)c1ccccc1 | 16.7% [at 11.5 µM] (inactive) |  |
| CC(C)(C#N)c1cc(Cn2cncn2)cc(C(C)(C)C#N)c1 | -5.46% (inactive) |  |
| CCCc1cc(C(N)=S)ccn1 | 1.13% (inactive) |  |
| COc1cc([C@@H]2c3cc4c(cc3[C@H](O)[C@H]3COC(=O)[C@H]23)OCO4)cc(OC)c1OC | -21.4% (inactive) |  |
| O=C(O)CSCC(=O)NC1CCSC1=O (stereo not given) | 4.58% (inactive) |  |
| CCCCOc1ccc(CC(=O)NO)cc1 |  | 12.3 µM (active) |
| CC(C)C1CCC(C(=O)N[C@H](Cc2ccccc2)C(=O)O)CC1 (stereo not given in full) | 19.3% (inactive) |  |
| Nc1nc(=S)c2[nH]cnc2[nH]1 | 14.1% (inactive) |  |
| O=C(O)c1cc(=O)[nH]c(=O)[nH]1 |  | inactive |
| O=C(NCC1CN(c2ccc(N3CCOCC3=O)cc2)C(=O)O1)c1ccc(Cl)s1 (stereo not given) |  | inactive |
| CCOCC(O)COc1ccc(NC(=O)CC[S+](C)C)cc1 (stereo not given) | 10% (inactive) |  |
| Cc1cccc(Nc2ccncc2S(=O)(=O)NC(=O)NC(C)C)c1 | 1.83% (inactive) |  |
| C[C@@H]1C[C@H]2[C@@H]3CCC4=CC(=O)C=C[C@]4(C)[C@@]3(Cl)[C@@H](O)C[C@]2(C)[C@@]1(OC(=O)c1ccco1)C(=O)CCl |  | 2.45 µM (active) |
| Nc1nc(F)nc2c1ncn2[C@@H]1O[C@H](CO)[C@@H](O)[C@@H]1O | -20.2% (inactive) |  |

| Compound | activity change, negative = inhibition | Potency |
| --- | --- | --- |
| COc1ncnc(NS(=O)(=O)c2ccc(N)cc2)c1OC | 13.4% (inactive) |  |
| CC(C)OC(=O)OCOP(=O)(CO[C@H](C)Cn1cnc2c(N)ncnc21)OCOC(=O)OC(C)C | 2.25% (inactive) |  |
| Cc1nnc(C(=O)NC(C)(C)c2nc(C(=O)NCc3ccc(F)cc3)c(O)c(=O)n2C)o1 | 1.08% (inactive) |  |
| O=NN(CCCl)C(=O)NC1CCCCC1 | 18.8% (inactive) |  |
| COC(=O)Nc1nc2ccc(S(=O)c3ccccc3)cc2[nH]1 (stereo not given) |  | 12.3 µM (active) |
| CN(Cc1cc(Br)cc(Br)c1N)C1CCCCC1 |  | 0.0195 µM (active) |
| CN1CCCC(n2nc(Cc3ccc(Cl)cc3)c3ccccc3c2=O)CC1 (stereo not given) |  | 0.617 µM (active) |
| COc1c(N2CCNC(C)C2)c(F)cc2c(=O)c(C(=O)O)cn(C3CC3)c12 (stereo not given) |  | inactive |
| CCn1cc(C(=O)O)c(=O)c2cc(F)c(N3CCNCC3)cc21 | 14.4% (inactive) |  |
| CCn1cc(C(=O)O)c(=O)c2cc(F)c(N3CCNCC3)nc21 | 7.99% (inactive) |  |
| CN1CCN(c2c(F)cc3c(=O)c(C(=O)O)cn4c3c2OCN4C)CC1 | 6.6% [at 23.9 µM] (inactive) |  |
| Cn1c(=O)c2c(ncn2CC(O)CO)n(C)c1=O (stereo not given) | 5.16% (inactive) |  |
| COc1cccc(N(C)C(=S)Oc2ccc3c(c2)CCCC3)n1 | -10.3% (inactive) |  |
| CCCOc1ccc(C(=O)OCCN(CC)CC)cc1N |  | 6.17 µM (active) and 6.74 µM (active) |
| COC(=O)Nc1nc2ccc(C(=O)c3ccccc3)cc2[nH]1 | 8.81% (inactive) |  |
| C[C@@H]1CN(c2c(F)c(N)c3c(=O)c(C(=O)O)cn(C4CC4)c3c2F)C[C@H](C)N1 | 9.32% [at 23.9 µM] (inactive) |  |
| NC(=O)c1cccnc1 | 8.39% (inactive) |  |
| COC(c1ccccc1)(c1ccccc1)[C@H](Oc1nc(C)cc(C)n1)C(=O)O | 2.19% (inactive) |  |
| O=P(O)(O)C(O)(Cc1cccnc1)P(=O)(O)O | 8.97% (inactive) |  |
| COc1nc(N)nc2c1ncn2[C@@H]1O[C@H](CO)[C@@H](O)[C@@H]1O |  | inactive |
